# Compound activity deposited in PubChem BioAssay by National Center for Advancing Translational Sciences (NCATS).
# A selection: hits, their analogues and other compounds. The true share with any hit is near 7.8%.
# Vaccinia Venus – inhibitors of vaccinia virus (Venus reporter); Potency, µM (series often up to 36.5 µM), for the others: at the highest dose activity change, negative = inhibition, most hits filed as inhibitors; Vaccinia virus Venus reporter expression, fluorescence; hit rate 0.46% among 330,000; calls by dose curve; tested in A549 cells; also: potency is read from the fitted curve at half-maximal effect; nearly all actives have a fitted effect of over 30% in size
# VACV mCherry inh – vaccinia inhibition (mCherry reporter). Potency, µM (highest dose often 36.5 µM), for the others: top-dose activity change, negative = inhibition, most hits filed as inhibitors. hit rate 0.63% among 310,000. AID 720579. Vaccinia virus mCherry reporter infection, fluorescence; calls by dose curve; tested in A549 cells; also: potency is read from the fitted curve at half-maximal effect; nearly all actives have a fitted effect of over 35% in size
# Marburg entry inh – inhibitors of Marburg virus binding or cell entry; hit rate 1.8% among 300,000; Marburg virus pseudotyped entry inhibition, cell reporter; Potency, µM (top dose mostly 37.8 µM), for the others: top-dose activity change, negative = inhibition, most hits filed as inhibitors; calls by dose curve; tested in HEK293 cells; also: potency is read from the fitted curve at half-maximal effect
# Lassa entry inh – blocks Lassa virus binding to or entry into cells | AID 540256 | Lassa virus pseudotype entry inhibition, cell reporter | hit rate 1.2% among 300,000 | Potency, µM (highest dose often 37.9 µM), for inactives: at the top dose activity change, negative = inhibition, most hits filed as inhibitors; calls by dose curve; tested in HEK293 cells; also: potency is read from the fitted curve at half-maximal effect; nearly all actives have a fitted effect of over 50% in size
# HCV inh – HCV inhibition. Huh7.5.1 HCVcc-Cre infection, luciferase reporter, 44 h. Potency, µM (highest dose often 41.8 µM), for inactives: top-dose activity change, negative = inhibition, hits mostly inhibitors. hit rate 3.4% among 340,000; active = well fitted inhibition curve with a large enough effect; inconclusive = small, poorly fitted or top-dose-only effect, or another doubt; inactive = no such curve, though single readings can be large or run the other way; also: potency is read from the fitted curve at half-maximal effect
#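 HCVcc-Cre virus at an moi near 0.5 was added right after compound to cells cultured 4 h from seeding (1,000 cells/well). Luciferase activity was determined 44 h later, 15 min after substrate addition at RT.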
# HCMV inh – inhibitors of human cytomegalovirus | activity change, negative = inhibition, % at 57.5 µM | HFF cells, HCMV-luciferase reporter, 72 h; active compounds read low | hit rate 4.5% among 410,000; in the data active = activity change below about -60%; inconclusive = no clear call, values can overlap the other calls; inactive = above about -39%
#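 Screen run at 2 compound doses on HFFs infected with reporter HCMV, MOI 1 PFU/cell. Luciferase activity from cell lysates at 72 h post infection gave inhibition relative to buffer-only and Salinomycin wells.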
# An asterisk follows results filed as active; i = inactive; ? = inconclusive; . = no result shown; + = active, no number; ! = not active in a repeat; [ ] = remark or other dose. % is scaled to controls: 0 for no effect and ±100 for the full control effect.
SMILES,Vaccinia Venus,VACV mCherry inh,Marburg entry inh,Lassa entry inh,HCV inh,HCMV inh
CCOC(=O)c1cnc(SCC(=O)Nc2cc(OC)ccc2OC)nc1N,?,-19%,?,8%,6.3µM*,7
COc1ccc(CN2CC[C@H]3C=CC[C@@H](C(=O)N4CCN(c5ccccc5)CC4)[C@H]3C2=O)cc1OC,-3%,-10%,.,.,.,.
COc1ccc(C2=Nn3c(nnc3-c3ccccc3OC)SC2)cc1OC,-31%,?,?,?,?,-97*
O=C(c1cccc(N2CCCC2=O)c1)N1CCC(Oc2cccc(CN3CCN(c4ccccn4)CC3)c2)CC1,-15%,?,.,.,.,.
NC(=O)c1c(NC(=O)CN2CCN(S(=O)(=O)c3ccccc3)CC2)sc2c1CCC2,-24%,?,?,?,10µM*,-34
COc1ccc2cc(S(=O)(=O)N3CCCCC3)ccc2c1S(=O)(=O)N1CCCCC1,-15%,i,?,-21%,?,-72*
Cn1ccc2cc(NC(=O)Nc3cccnc3)ccc21,-12%,-17%,.,.,?,-100*
COc1ccc(-c2cccc(C3CC=CC4C3C(=O)N(Cc3ccccc3)C4c3ccc(C(F)(F)F)cc3)c2)cc1 (centres undefined),-10%,-4%,.,.,-6%,-67*
COc1cccc(/C=C/C(=O)NCc2ccc(S(N)(=O)=O)cc2)c1,-5%,-9%,-7%[46.1 µM],4%,10µM*,25
COc1ccc2nc(NC(=O)c3cc(S(=O)(=O)N4CCOCC4)ccc3C)sc2c1,?,.,2%,-24%,22µM*,-5
CC(C)CC(NC(=O)CCCNC(=O)CCC(=O)OC1O[C@H]2OC3(C)CC[C@H]4[C@H](C)CCC(C1C)C24OO3)C(=O)O (some centres undefined),1%,-18%,?,?,?,-63*
COc1ccc(/C=N\NC(=O)c2c(C)nc3ccc(Br)cn23)cc1,?,?,-9%,?,3%,-69*
Clc1cccc(N2CCN(c3c4c(nc5nncn35)CCC4)CC2)c1,-28%,?,?,9%[46.1 µM],.,-65*
Cc1cc2c(c(=O)n1Cc1ccccc1)[C@H]1O[C@](c3ccsc3)(Cc3cc(C#N)ccc31)O2,.,.,1%[14.2 µM],.,.,.
Cc1cc(=O)[nH]c(SCC(=O)Nc2ccc3c(c2)CCC3)c1C#N,.,.,.,.,-3%,-77*
C[C@H]1C=CC(=O)O[C@H]1c1ccccc1,3.2µM*,?,.,.,15%,-77*
CCOc1ccc(S(=O)(=O)N2CCN(C(=O)c3ccc(-n4cncn4)c([N+](=O)[O-])c3)CC2)cc1,-24%,-13%,-4%,-17%,11µM*,-4
COc1cccc2c1nc(C)c1cc(C)oc12,-23%,-7%,-3%,-4%,5.6µM*,34
COc1ccc(C)cc1NC(=O)CSc1ccc(-c2ccccn2)nn1,?,16µM*,?,?,?,-93*
COCc1c(C(=O)N2CCN(c3ccccc3O)CC2)cnn1-c1nccc(-c2cccs2)n1,-14%,-14%,.,.,.,.
Cc1cccc(N=C2NN=C(c3ccccc3F)CS2)c1C,0%,?,?,-1%[46.1 µM],?,-32
Cc1ccc2[nH]cc(CCNC(=O)Nc3ccccc3)c2c1,.,.,2%,?,-19%,-30
CCN(CC)c1ccc(NC(=O)c2cc(OC)cc(OC)c2)c(C)c1,?,?,?,?,?,-85*
CCc1ccc(NC(=O)C2CCN(S(=O)(=O)c3cnc[nH]3)CC2)cc1,.,.,.,.,3%,+
Cc1ccc(-n2ncc3c(N4CCN(Cc5ccccc5)CC4)ncnc32)cc1C,-6%,-5%,.,?,.,?
SMILES,Vaccinia Venus,VACV mCherry inh,Marburg entry inh,Lassa entry inh,HCV inh,HCMV inh
Cc1cccc(NC(=O)c2ccc([N+](=O)[O-])s2)c1C,.,.,-37%,3%,?,-66*
COC(=O)NC(CCc1ccccc1)C(C(=O)OC)C(=O)OC (centres undefined),.,.,13%[14.2 µM],?,.,.
COc1cc(CCNC2=CC(=O)c3ncccc3C2=O)ccc1O,10µM*,10µM*,?,?,?,0
CN(Cc1cccs1)[C@@H]1CC[C@@]23CCCN2C(=O)CCC[C@H]3[C@H]1Cc1ccccc1,.,.,.,.,.,-22
CC(Nc1nc(-c2ccccc2O)nc2ccccc12)c1ccccc1 (centres undefined),-28%,-1%,-6%[46.1 µM],-8%,?,15
CCO[C@H](c1cc(OC)cc([N+](=O)[O-])c1OC)[C@H](C)[C@@H](OC)[C@H](C)/C=C/CC(=O)OC,.,.,1%[14.2 µM],.,.,.
O=C(Nc1ccc([N+](=O)[O-])cc1)c1cccc([N+](=O)[O-])c1,-3%,i,.,.,.,7
Cc1ccc(C)c(Oc2cc(NC(=O)CCCn3nc(C)c([N+](=O)[O-])c3C)cc([N+](=O)[O-])c2)c1,?,?,?,?,13µM*,-88*
Cc1ccc(C(=O)N/C(=C\c2ccc(-c3ccccc3[N+](=O)[O-])o2)C(=O)NCCN(C)C)cc1,-23%,-15%,?,-5%[46.1 µM],-27%,6
C/C(=C\C(=O)c1ccc(C)cc1)Nc1cccc(O)c1,-8%,-25%,-16%,-26%,13µM*,89
COc1ccc(-n2ccnc2SCC(=O)Nc2cccc(OC)c2)cc1,-22%,-23%,.,-26%[46.1 µM],.,?
COc1cc2c(cc1OC)C(C)N(C(=O)c1cc3c(s1)-c1ccccc1OC3)CC2 (centres undefined),14%,6%,1%,-9%,11µM*,-20
COc1ccc(C2c3ccc4ccccc4c3Oc3ncn(CCO)c(=N)c32)cc1OC (centres undefined),?,-3%,7%,.,10µM*,.
CC1CCCCN1c1nc(-c2ccc(C(C)(C)C)cc2)nc2ccccc12 (centres undefined),-1%,-11%,.,?,.,?
O=C(Nc1nccs1)c1cc([N+](=O)[O-])ccc1Cl,.,.,.,.,-16%,-103*
CCc1ccc(/C=C2/Sc3ccccc3N(CC(=O)NCC3CCCO3)C2=O)cc1 (centres undefined),.,.,.,.,10µM*,11
CCOc1ccc(CN(CCO)CCO)cc1[N+](=O)[O-],-7%,-18%,9%,5%,17%,-68*
CCN(CC)S(=O)(=O)c1cccc(C(=O)Nc2ccccc2C(=O)Nc2ccc(Cl)cc2)c1,-15%,-13%,.,?,.,7
CCn1c2ccccc2c2cc(NC(=O)CSc3nnc(-c4cccc(C)c4)o3)ccc21,-14%,.,-26%,-27%,-3%,-11
CCOc1ncccc1C(=O)NCc1ccc(C)cc1,-15%,-9%,-3%,-9%,10%,-32
CC1CCC(NC(=O)c2ccc3c(c2)N(Cc2ccccc2F)C(=O)c2ccccc2S3=O)CC1 (centres undefined),-5%,-7%,-28%[46.1 µM],-12%[46.1 µM],.,-14
Cc1ccn2c(C=O)c(-c3ccc(F)cc3)c(C=O)c2c1,.,.,.,.,11µM*,-28
